# Assay results taken from the supplement of paper PMC6555819.
# System: PPARg DBDmut:RXRa IVT, anti-PPARg (DBD mutation: PPARg1 K132A/R137A, NR concentration 270 nM, RXRa partner concentration 90 nM)
# Assay: PBM binding z-score (relative to random genomic background probes); higher = stronger binding; sequences stand for … in GC…GCGATTGACAGCGTAGAATGAAGG
# In short: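 Custom Agilent 4×180K protein-binding microarrays carried double-stranded probes, each with a 34-nt variable region. These regions held direct-repeat seeds, single-nucleotide variants, half-site ablations and random human genomic background sequences. Ligand-free nuclear receptor dimers were incubated on the arrays for 1 h, antibodies against each partner (one per run) detected binding, and scanned fluorescence was regression-normalized. Binding z-scores take the random background probes as reference.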
row,Sequence,PBM binding z-score
1,TCATATAGGTAAAGGTGAAAGTAGAACGATATGA,2.33
2,CCGAGTAGGTTATGCGGCATTCAGGCAACGGTGA,-1.08
3,TCAGCCAGGTGAAGGTAACTCAGGTACGCAGTCG,-0.394
4,ACTAGCAGGCCAAGTTTGGGTTACTCAAACAAAG,-1.56
5,CCTCGGAGGAAAACAGGAGGTCAGAGCTGCCAGA,-1.65
6,ATATGTTGGTTAGCTGGGGTCATTCAGACTAGGC,0.767
7,GCTTACGGGCCAAAGGTTATAGCATGAATAGAAT,-0.252
8,GCTAGCAGGCCATTTGGGTCACTTAATGACGGGC,-0.44
9,ATCGAAAGGTCGAAGGTGAGTAAACCCACCCGAA,0.972
10,TTACCAATGTGAAGGTCGTTGATCCCTCTGTAGA,-0.143
11,TCATATAGGTTATACAGGTGAAAGTCGGCATCTA,1.95
12,AATACAGGGTCACTAGGCCAGAGCAGGTACGAAT,2.36
13,CCAGACAAGTGAAAGGTAACTCAGTCTGGTACGC,-0.187
14,CCTACTGGGCCACGAAGGGTCATTGATTCAGTGA,-0.0977
15,CAGCTTAGGTCAGGGCCAGTATAGGAGGAACGTT,-0.279
16,TCGCCTAGGTCATGCGGGCCAGTATAGTGTCGGC,-0.0945
17,ATCGAAAGGTCGAGGTGAGTAAAGAGAAAGGGAA,1.11
18,ATACCAAGGTGATCGTGAGGGCGTTGATACTAAC,0.129
19,CCTAATGGGCCATCAGGTCATTGATATCAACGTT,-0.226
20,TAGCCTAGGTCATTCGGCCAGTATAGTACGCATC,-0.386

row,Sequence,PBM binding z-score
1,TAAATGAGGTTATAAGATCAGGGAACGTTGCAAA,1.59
2,AGAATAAGGTTAAGATCAGGGAAACAGAATACAT,1.42
3,TAGCGTAGGTCATTCAGGGGCCAGTATAGAAAGC,0.591
4,TTTTGTAGATCAAGCAGGTTAAGAAAGCCTGAGT,1.82
5,ATCTCTAGGTAACCAAGTTCAGTGATTGCCGAAC,1.17
6,TCATATAGGTAGAAGGTGAAAGTCGGTGTGGTAA,1.46
7,ACAGACAGGTGATGAAGGTAATTCAGGCTATCAT,0.823
8,AGAACGAGGGAAATGAGTTGATAGCACGGGTGGC,0.432
9,ACTTACGGGTCAACGAGGTTATAACACGCGTATA,3.33
10,ACAGACCGGTGATGAAGGTAACTCAGGCTATCAT,0.0593
11,AGAATGAGGTTATACGTAGATCATGGAAGAAAGT,1.46
12,TGAATGAGGTTGTAAGATCAGGGAACGTTGCAAA,0.744
13,ACTAGCAGGCCAAGTTTGGGACACTCAAACAAAG,-0.681
14,CGTCAAAGTTCAGGGTAACGTAACAGAAAGCAGC,0.319
15,ACAATTAGTTGAGACGAGGGCAACCGATAGGTTG,0.916
16,TCGAGTAGGTTAGTCGGGGCATTCAGCCAACATA,-0.526
17,CAAACTCGGTCAAGGTCAAAGTCGGTTTGTGCCA,1.56
18,CCTACTGGGACATCAGGTCATTGATATCAACGTT,0.344
19,AGTCAAAGTTCAGGACGGGGTAACGTAAAGCACG,1.25
20,ATCTCTAGGTAAAGATAGTTTAGTGAATGCAAAT,1.07
